# Screen size: about 1,600 compounds; about 20 (1%) were called active.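 The calls were made as follows: active = ratio of uncleaved NAD to its breakdown product ADP-ribose above 4, meaning the enzyme was inhibited; inactive = the rest.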 Shown is part of a subset that was picked to be rich in actives.
# Molecular target: NAD(+) hydrolase SARM1 (Homo sapiens) (UniProt Q6SZW1)
# Assay: inhibition of SAM-TIR NAD hydrolysis to ADPR – cell lysate, HPLC readout, primary screen (AID 1508615);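 also: substrate NAD at 5 µM with 60 min at 37 °C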
# Conditions: HEK293T SAM-TIR lysate, NAD/ADPR ratio by HPLC; at 5 µM; hits give high values
# Sequence of NAD(+) hydrolase SARM1 (Homo sapiens) (Q6SZW1 whole entry, looked up): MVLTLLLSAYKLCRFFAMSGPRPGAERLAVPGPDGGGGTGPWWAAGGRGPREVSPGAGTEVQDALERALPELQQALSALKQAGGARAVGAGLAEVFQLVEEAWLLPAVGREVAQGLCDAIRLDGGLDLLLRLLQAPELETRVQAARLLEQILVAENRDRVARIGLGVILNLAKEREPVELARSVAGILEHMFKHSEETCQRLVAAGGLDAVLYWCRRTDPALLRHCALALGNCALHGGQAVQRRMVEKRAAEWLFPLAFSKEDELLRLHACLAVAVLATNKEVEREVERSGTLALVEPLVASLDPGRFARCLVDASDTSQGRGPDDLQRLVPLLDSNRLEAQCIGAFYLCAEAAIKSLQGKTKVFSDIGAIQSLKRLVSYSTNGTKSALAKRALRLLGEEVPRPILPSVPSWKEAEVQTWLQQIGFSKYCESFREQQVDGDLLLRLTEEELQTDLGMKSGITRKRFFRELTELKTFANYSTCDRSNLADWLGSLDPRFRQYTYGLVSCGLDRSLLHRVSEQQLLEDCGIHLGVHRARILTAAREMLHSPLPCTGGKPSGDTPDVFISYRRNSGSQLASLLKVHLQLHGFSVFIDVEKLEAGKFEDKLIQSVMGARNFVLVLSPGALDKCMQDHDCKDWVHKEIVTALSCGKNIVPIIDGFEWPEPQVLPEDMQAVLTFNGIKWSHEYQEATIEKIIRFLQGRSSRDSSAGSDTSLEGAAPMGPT
row,SMILES,NAD/ADPR ratio
1,CCOc1ccc(NC(=O)c2cc3ccccc3cc2O)cc1,3 (inactive)
2,CCCc1cc(=O)oc2c3c(c4c(c12)OC(C)(C)C=C4)OC(C)C(C)C3O (stereo not drawn),3 (inactive)
3,Nc1ccnn1-c1ccccc1,3 (inactive)
4,CCN1CCC(Nc2ccnc3cc(Cl)ccc23)CC1,3 (inactive)
5,NC(=O)CCC(C(=O)O)N1C(=O)C2C3CCC(C3)C2C1=O (stereo not drawn),3 (inactive)
6,Cn1c(=O)c2[nH]c(CCCc3ccc([N+](=O)[O-])cc3)nc2n(C)c1=O,3 (inactive)
7,Cc1ccc(C(C)C)cc1NC(=O)Nc1ccc([N+](=O)[O-])cc1,3 (inactive)
8,NNC(=O)CNC(=O)Nc1n[nH]c(=S)s1,3 (inactive)
9,CCOC(=O)c1c[nH][nH]c1=O,3 (inactive)
10,Cc1nn(-c2ccccc2)c2c1C(c1ccc([N+](=O)[O-])cc1)C(C#N)=C(N)O2 (stereo not drawn),3 (inactive)
11,Nc1ccc(C(=O)Nc2ccc(Nc3ccncc3)cc2)cc1,3 (inactive)
12,O=c1cc[nH]c2c(Cl)cccc12,3 (inactive)
13,NC(=O)Nc1n[nH]c(-c2ccccc2)n1,3 (inactive)
14,Cn1ncc2c(Nc3ccccc3Cl)nc(Cl)nc21,3 (inactive)
15,COC(=O)c1cncc(C)c1,3 (inactive)
16,O=C(Nc1ccc(Cl)cc1)c1cc2c(cc1O)[nH]c1ccccc12,3 (inactive)
17,Cc1cc2nc(-c3ccccn3)c(-c3ccccn3)nc2cc1C,3 (inactive)
18,NC(=O)c1ccccc1NC(=O)c1ccccc1Cl,3 (inactive)
19,CN(C)c1nc(=NCc2ccco2)ss1,9.7 (active)
20,CSC1=NC=C(C#N)C2=NC(c3ccc(Cl)cc3)NN12 (stereo not drawn),3 (inactive)

row,SMILES,NAD/ADPR ratio
1,CC1(C)CCCC2(C)C(OCCO)=CC(=O)C=C12 (stereo not drawn),3 (inactive)
2,CC(C)C(=O)Nc1cccnc1,3 (inactive)
3,C=CCN(CC=C)C(=O)Nc1cc(OC)ccc1OC,3.2 (inactive)
4,O=[N+]([O-])c1ccc(Sc2cccc[n+]2[O-])c2nonc12,12.6 (active)
5,Nc1ncnc2c1ncn2C1C=C(CO)C(O)C1O (stereo not drawn),3 (inactive)
6,O=c1cc(CO)[nH]nc1CO,3 (inactive)
7,COc1cc(/C=N/Nc2nc3c([nH]2)c(=O)n(C)c(=O)n3C)ccc1O,3 (inactive)
8,Oc1ccc2ccc3[nH]cnc3c2c1,3 (inactive)
9,Cc1cc2nc3ccc(=[N+](C)C)cc-3sc2cc1N,3 (inactive)
10,C=CCN1CCN(c2ccncc2S(=O)(=O)N2CCN(C)CC2)CC1,3 (inactive)
11,C=CCOc1ccnc(-c2ccccc2)n1,3 (inactive)
12,Cc1cc2c(cc1[N+](=O)[O-])NC(CNC(C)C)CC2 (stereo not drawn),3 (inactive)
13,Nc1ncnc2c1ncn2C1OC(CO)C(O)C1N (stereo not drawn),3 (inactive)
14,Cc1cccc(NC(=S)Nc2cccc(C)n2)n1,3 (inactive)
15,c1ccc2c(c1)Oc1cccc3cccc-2c13,3 (inactive)
16,CN(C)C(=S)/N=c1\ssc(=S)n1Cc1ccco1,3 (inactive)
17,CC(C)(C)NC1=NCCNC(c2ccccc2)=C1,3 (inactive)
18,O=C1C(=Nc2cccc(Cl)c2)CC(c2ccc(Cl)cc2)N1c1cccc(Cl)c1 (stereo not drawn),3 (inactive)
19,CN(C)CC1C2CCC(C2)C1O (stereo not drawn),3 (inactive)
20,COc1ccc(N=Cc2c(O)ccc3c2oc2cc(Cl)c(O)c(Cl)c23)cc1,3 (inactive)

row,SMILES,NAD/ADPR ratio
1,CN(C)c1nc(=Nc2cccc(Cl)c2)ss1,11.3 (active)
2,CC(=O)Nc1ccc(Cc2nc3c([nH]2)c(=O)n(C)c(=O)n3C)cc1,3 (inactive)
3,Cc1cccc(Nc2sc(C(=O)c3cc4cc(Cl)ccc4o3)c(N)c2C#N)c1,3 (inactive)
4,COc1cc(-c2ccc(NC(=O)NC3CC3)c(OC)c2)ccc1NC(=O)NC1CC1,3 (inactive)
5,O=C1c2cccc(Oc3ccccc3)c2C(=O)c2cccc(Oc3ccccc3)c21,3 (inactive)
6,Cn1cnc([N+](=O)[O-])c1Sc1nnc(-c2cccnc2)n1C,3 (inactive)
7,CCCCCC(=O)N1CCCC1,3 (inactive)
8,Clc1nc(NCCc2ccccc2)c2cn[nH]c2n1,2.8 (inactive)
9,COC(=O)C1=CC(=O)N2CCN=C2S1,3 (inactive)
10,Cc1nc(N)nc(Nc2ccc(C#N)cc2)c1Br,3 (inactive)
11,CC1(C)SC(C)(C)N(C=O)C1C(=O)O (stereo not drawn),3 (inactive)
12,S=C(Sc1ccc(Cl)cc1)Sc1ccc(Cl)cc1,3 (inactive)
13,CC1(CN2CCCC2)CCC(NC(=O)C(c2ccccc2)c2ccccc2)C(C)(C)O1 (stereo not drawn),3 (inactive)
14,O=C(Oc1ccc[nH]c1=O)c1cccc(Cl)c1,3 (inactive)
15,S=c1c2[nH]cnc2ncn1CCSc1ncnc2nc[nH]c12,3 (inactive)
16,O=C(O)C(Cc1cn[nH]n1)=NO,3 (inactive)
17,COc1ccc2nc3cc(Cl)ccc3c(C#N)c2c1,3 (inactive)
18,Cc1nc(N)[nH]c(=O)c1CCCNc1ccc(CCC2(CCl)OCCO2)cc1,3 (inactive)

# Reference: PubChem BioAssay AID1508615 (Milbrandt Lab, Department of Genetics, Washington …, 2020)
